# Data reported in PubChem BioAssay (EPA / NIEHS).
# Activity calls are given as the source filed them. How the source made its calls: active means hit-call score of the fitted dose curve at least 0.9, where 1 is the maximum; inactive means score below 0.9.
# Experiments:
# Settings in all cases: mRNA level, 48 h; actives raise or lower the signal
# [1] = read-out: Heat shock 70 kDa protein 1 (HSPA1A), gene 3303; experiment: LTEA_HepaRG_HSPA1A: Life Technologies and Expression Analysis (LTEA) Assay for Heat shock 70 kDa protein 1 (HSPA1A) using HepaRG (AID 2283502)
# Procedure, shortened: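 Differentiated human HepaRG cells in serum-free induction medium were exposed in duplicate for 48 h to eight concentrations (top 100 uM, half-log steps, 0.5% DMSO). HSPA1A mRNA was quantified by qRT-PCR, normalized to ACTB, GAPDH and POLR2A, and fitted bidirectionally against DMSO.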
# [2] = read-out: Hypoxia-inducible factor 1-alpha (Homo sapiens) (UniProt Q16665); experiment: LTEA_HepaRG_HIF1A: Life Technologies and Expression Analysis (LTEA) Assay for Hypoxia-inducible factor 1 (HIF1A) Trancription factor using HepaRG (AID 2283503)
# Procedure, shortened: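 HepaRG, 48 h exposure, 8-pt half-log series from 100 uM, 0.5% DMSO vehicle, duplicates. Readout: HIF1A transcript by qRT-PCR (Fluidigm array), housekeeping-normalised. Bidirectional curve fit vs DMSO baseline.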
# [3] = read-out: 3-Hydroxy-3-Methylglutaryl-CoA Synthase 2 (HMGCS2), HMGCS2 (gene 3158); experiment: LTEA_HepaRG_HMGCS2: Life Technologies and Expression Analysis (LTEA) Assay for 3-Hydroxy-3-Methylglutaryl-CoA Synthase 2 (HMGCS2) using HepaRG (AID 2283504)
# Procedure, shortened: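 Human HepaRG cells in serum-free induction medium were exposed in duplicate for 48 h to 8-point half-log series from 100 uM top in 0.5% DMSO. HMGCS2 mRNA measured by TaqMan qRT-PCR, normalised to ACTB, GAPDH, POLR2A; bidirectional fit versus DMSO.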
# [4] = read-out: HGF (gene 3082); experiment: LTEA_HepaRG_HGF: Life Technologies and Expression Analysis (LTEA) Assay for Hepatocyte Growth Facto (HGF) using HepaRG (AID 2283505)
# Procedure, shortened: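 Differentiated HepaRG cells in serum-free induction medium exposed 48 h in duplicate, 8 half-log concentrations from 100 uM in 0.5% DMSO. HGF mRNA by qRT-PCR, normalised to ACTB, GAPDH, POLR2A; bidirectional fitting.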
# [5] = read-out: Insulin Like Growth Factor 1 (IGF1), IGF1 (gene 3479); experiment: LTEA_HepaRG_IGF1: Life Technologies and Expression Analysis (LTEA) Assay for Insulin Like Growth Factor 1 (IGF1) using HepaRG (AID 2283506)
# Procedure, shortened: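 Differentiated human HepaRG cells were dosed for 48 h in serum-free induction medium with 0.5% DMSO, eight half-log concentrations up to 100 uM, in duplicate. IGF1 mRNA was quantified by qRT-PCR normalized to ACTB, GAPDH, POLR2A; bidirectional fitting versus DMSO.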
# [6] = read-out: Intercellular Adhesion Molecule 1 (ICAM1), ICAM1 (gene 3383); experiment: LTEA_HepaRG_ICAM1: Life Technologies and Expression Analysis (LTEA) Assay for Intercellular Adhesion Molecule 1 (ICAM1) using HepaRG (AID 2283507)
# Procedure, shortened: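 Differentiated human HepaRG cells in serum-free induction medium exposed 48 h in duplicate to 8 half-log concentrations (top 100 uM, 0.5% DMSO). ICAM1 mRNA quantified by TaqMan qRT-PCR, normalized to ACTB, GAPDH and POLR2A; bidirectional fitting versus DMSO.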
# [7] = read-out: Insulin-like growth factor-binding protein 1 (IGFBP1), IGFBP1 (gene 3484); experiment: LTEA_HepaRG_IGFBP1: Life Technologies and Expression Analysis (LTEA) Assay for Insulin-like growth factor-binding protein 1 (IGFBP1) using HepaRG (AID 2283508)
# Procedure, shortened: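 HepaRG cells, plated 48 h then switched to serum-free induction medium, exposed in duplicate for 48 h to 8-point half-log series from 100 uM in 0.5% DMSO. mRNA measured by qRT-PCR, normalized to ACTB/GAPDH/POLR2A; bidirectional fit versus DMSO.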
# [8] = read-out: Interleukin 6 (IL6), IL6 (gene 3569); experiment: LTEA_HepaRG_IL6: Life Technologies and Expression Analysis (LTEA) Assay for Interleukin 6 (IL6) using HepaRG (AID 2283509)
# Procedure, shortened: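 HepaRG, ~100,000 cells/well, 48 h pre-culture; serum-free induction medium; cmpd 8-pt half-log from 100 uM, 0.5% DMSO, duplicate, 48 h. Lysis in RLT, TaqMan qRT-PCR; gain or loss vs DMSO.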
# [9] = read-out: Interleukin 6 Receptor (IL6R), IL6R (gene 3570); experiment: LTEA_HepaRG_IL6R: Life Technologies and Expression Analysis (LTEA) Assay for Interleukin 6 Receptor (IL6R) using HepaRG (AID 2283510);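 on AC50: TaqMan qRT-PCR signal normalized to ACTB GAPDH and POLR2A housekeeping genes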
# Procedure, shortened: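 Differentiated human HepaRG cells, plated 48 h then switched to serum-free induction medium, were dosed in duplicate for 48 h at eight half-log concentrations up to 100 uM in 0.5% DMSO. IL6R mRNA quantified by qRT-PCR, normalized to ACTB/GAPDH/POLR2A; bidirectional fit versus DMSO.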
# [10] = read-out: Potassium channel subfamily K member 1 (KCNK1), KCNK1 (gene 3775); experiment: LTEA_HepaRG_KCNK1: Life Technologies and Expression Analysis (LTEA) Assay for Potassium channel subfamily K member 1 (KCNK1) using HepaRG (AID 2283511)
# Procedure, shortened: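 Gain or loss of KCNK1 mRNA is the read-out, quantified by qRT-PCR against three housekeeping genes after 48 h chemical treatment of human HepaRG liver cells. Concentrations ran from 100 uM downward in half-log steps, vehicle 0.5% DMSO.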
# [11] = read-out: Keratin 19 (KRT19), KRT19 (gene 3880); experiment: LTEA_HepaRG_KRT19: Life Technologies and Expression Analysis (LTEA) Assay for Keratin 19 (KRT19) using HepaRG (AID 2283512)
# Procedure, shortened: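 Differentiated HepaRG cells in serum-free induction medium, exposed 48 h in duplicate to 8 half-log concentrations up to 100 uM in 0.5% DMSO. KRT19 mRNA by qRT-PCR, normalized to ACTB, GAPDH, POLR2A; bidirectional fit vs DMSO.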
# [12] = read-out: JUN Transcription Factor, JUN (gene 3725); experiment: LTEA_HepaRG_JUN: Life Technologies and Expression Analysis (LTEA) Assay for JUN Transcription Factor using HepaRG (AID 2283513)
# Procedure, shortened: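 Differentiated HepaRG cells were exposed to chemicals for 48 h in serum-free induction medium, 8 concentrations from 100 uM in half-log steps, 0.5% DMSO vehicle, in duplicate. JUN mRNA was quantified by TaqMan qRT-PCR, normalized to ACTB, GAPDH, POLR2A.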
# [13] = read-out: Lipase C (LIPC), LIPC (gene 3990); experiment: LTEA_HepaRG_LIPC: Life Technologies and Expression Analysis (LTEA) Assay for Lipase C (LIPC) using HepaRG (AID 2283514)
# Procedure, shortened: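 Read-out is LIPC transcript level by TaqMan qRT-PCR, normalized to three housekeeping genes, after 48 h chemical treatment of human HepaRG liver cells. Curves span eight concentrations topping at 100 uM; activity in either direction scored relative to 0.5% DMSO.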
# [14] = read-out: Lipoprotein lipase (LPL), LPL (gene 4023); experiment: LTEA_HepaRG_LPL: Life Technologies and Expression Analysis (LTEA) Assay for Lipoprotein lipase (LPL) using HepaRG (AID 2283515)
# Procedure, shortened: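 Read-out is LPL transcript level by qRT-PCR, normalized to three housekeeping genes and fitted bidirectionally against the DMSO control. Human HepaRG cells received chemicals for 48 h at up to 100 uM.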
# [15] = read-out: MicroRNA 122 (MIR122), gene 406906; experiment: LTEA_HepaRG_MIR122: Life Technologies and Expression Analysis (LTEA) Assay for MicroRNA 122 (MIR122) using HepaRG (AID 2283516); further: the transcript read is the microRNA miR-122
# Procedure, shortened: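 Differentiated human HepaRG cells were exposed 48 h in serum-free induction medium to eight half-log concentrations (top 100 uM, 0.5% DMSO). Transcript level was measured by TaqMan qRT-PCR, normalized to ACTB, GAPDH and POLR2A, and fitted bidirectionally versus DMSO.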
# [16] = read-out: matrix metalloproteinase-10 (MMP10), MMP10 (gene 4319); experiment: LTEA_HepaRG_MMP10: Life Technologies and Expression Analysis (LTEA) Assay for matrix metalloproteinase-10 (MMP10) using HepaRG (AID 2283517)
# Procedure, shortened: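 Gain or loss of MMP10 mRNA is fitted relative to the 0.5% DMSO vehicle. The human hepatic line HepaRG receives a 48-hour serum-free exposure, in duplicate, with a maximum concentration of 100 uM.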
# [17] = read-out: MYC, MYC (gene 4609); experiment: LTEA_HepaRG_MYC: Life Technologies and Expression Analysis (LTEA) Assay for MYC using HepaRG (AID 2283518)
# Procedure, shortened: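 Differentiated HepaRG cells exposed 48 h in serum-free induction medium to 8 concentrations (top 100 uM, half-log steps; 0.5% DMSO), duplicate. MYC mRNA measured by Fluidigm qRT-PCR, normalized to ACTB, GAPDH, POLR2A; bidirectional fit versus DMSO.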
# [18] = read-out: matrix metalloproteinase-3 (MMP3), MMP3 (gene 4314); experiment: LTEA_HepaRG_MMP3: Life Technologies and Expression Analysis (LTEA) Assay for matrix metalloproteinase-3 (MMP3) using HepaRG (AID 2283519)
# Procedure, shortened: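 HepaRG, human; 48 h dosing, 8 conc. (max 100 uM, half-log), duplicate, 0.5% DMSO. Readout: MMP3 transcript by Fluidigm TaqMan qRT-PCR, ACTB/GAPDH/POLR2A-normalised. Gain or loss fitted vs DMSO.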
# [19] = read-out: Paternally Expressed 10 (PEG10), PEG10 (gene 23089); experiment: LTEA_HepaRG_PEG10: Life Technologies and Expression Analysis (LTEA) Assay for Paternally Expressed 10 (PEG10) using HepaRG (AID 2283520)
# Procedure, shortened: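 Differentiated HepaRG cells, plated 48 h then switched to serum-free induction medium, were exposed in duplicate for 48 h to eight half-log concentrations topping at 100 uM in 0.5% DMSO. PEG10 mRNA was quantified by TaqMan qRT-PCR, normalised to ACTB, GAPDH and POLR2A.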
# [20] = read-out: Nuclear factor NF-kappa-B p105 subunit (Homo sapiens) (UniProt P19838); experiment: LTEA_HepaRG_NFKB1: Life Technologies and Expression Analysis (LTEA) Assay for Nuclear Factor Kappa B Subunit 1 (NFKB1) using HepaRG (AID 2283521)
# Procedure, shortened: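 HepaRG, 48 h exposure; 8-pt half-log series from 100 uM in 0.5% DMSO; duplicates. Readout: NFKB1 mRNA by qRT-PCR (Fluidigm arrays), housekeeping-normalized. Gain/loss fit vs DMSO baseline.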
# Sequence of Hypoxia-inducible factor 1-alpha (Homo sapiens) (Q16665 whole entry, looked up): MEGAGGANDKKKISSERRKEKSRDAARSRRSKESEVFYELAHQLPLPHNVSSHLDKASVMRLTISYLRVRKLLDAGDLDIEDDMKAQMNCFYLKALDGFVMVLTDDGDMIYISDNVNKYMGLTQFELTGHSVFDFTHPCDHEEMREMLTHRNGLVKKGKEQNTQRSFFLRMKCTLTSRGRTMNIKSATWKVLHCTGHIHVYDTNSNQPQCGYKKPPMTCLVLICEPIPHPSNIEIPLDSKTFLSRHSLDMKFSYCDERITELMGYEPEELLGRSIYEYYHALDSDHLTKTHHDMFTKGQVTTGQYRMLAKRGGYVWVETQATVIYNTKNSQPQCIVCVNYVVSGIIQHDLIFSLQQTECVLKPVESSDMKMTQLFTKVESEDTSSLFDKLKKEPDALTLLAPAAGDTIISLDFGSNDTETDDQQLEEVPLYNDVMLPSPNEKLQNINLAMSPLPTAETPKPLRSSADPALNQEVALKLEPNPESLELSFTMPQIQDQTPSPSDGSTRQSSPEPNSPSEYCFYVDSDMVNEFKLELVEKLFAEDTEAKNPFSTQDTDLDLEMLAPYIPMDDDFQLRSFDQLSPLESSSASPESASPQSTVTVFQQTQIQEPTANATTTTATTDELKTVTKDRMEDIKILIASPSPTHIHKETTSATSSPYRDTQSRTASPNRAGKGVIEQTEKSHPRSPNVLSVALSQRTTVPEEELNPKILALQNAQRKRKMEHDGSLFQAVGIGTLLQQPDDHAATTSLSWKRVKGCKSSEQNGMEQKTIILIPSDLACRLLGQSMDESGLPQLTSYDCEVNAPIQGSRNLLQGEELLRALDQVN
# Sequence of Nuclear factor NF-kappa-B p105 subunit (Homo sapiens) (P19838 whole entry, looked up): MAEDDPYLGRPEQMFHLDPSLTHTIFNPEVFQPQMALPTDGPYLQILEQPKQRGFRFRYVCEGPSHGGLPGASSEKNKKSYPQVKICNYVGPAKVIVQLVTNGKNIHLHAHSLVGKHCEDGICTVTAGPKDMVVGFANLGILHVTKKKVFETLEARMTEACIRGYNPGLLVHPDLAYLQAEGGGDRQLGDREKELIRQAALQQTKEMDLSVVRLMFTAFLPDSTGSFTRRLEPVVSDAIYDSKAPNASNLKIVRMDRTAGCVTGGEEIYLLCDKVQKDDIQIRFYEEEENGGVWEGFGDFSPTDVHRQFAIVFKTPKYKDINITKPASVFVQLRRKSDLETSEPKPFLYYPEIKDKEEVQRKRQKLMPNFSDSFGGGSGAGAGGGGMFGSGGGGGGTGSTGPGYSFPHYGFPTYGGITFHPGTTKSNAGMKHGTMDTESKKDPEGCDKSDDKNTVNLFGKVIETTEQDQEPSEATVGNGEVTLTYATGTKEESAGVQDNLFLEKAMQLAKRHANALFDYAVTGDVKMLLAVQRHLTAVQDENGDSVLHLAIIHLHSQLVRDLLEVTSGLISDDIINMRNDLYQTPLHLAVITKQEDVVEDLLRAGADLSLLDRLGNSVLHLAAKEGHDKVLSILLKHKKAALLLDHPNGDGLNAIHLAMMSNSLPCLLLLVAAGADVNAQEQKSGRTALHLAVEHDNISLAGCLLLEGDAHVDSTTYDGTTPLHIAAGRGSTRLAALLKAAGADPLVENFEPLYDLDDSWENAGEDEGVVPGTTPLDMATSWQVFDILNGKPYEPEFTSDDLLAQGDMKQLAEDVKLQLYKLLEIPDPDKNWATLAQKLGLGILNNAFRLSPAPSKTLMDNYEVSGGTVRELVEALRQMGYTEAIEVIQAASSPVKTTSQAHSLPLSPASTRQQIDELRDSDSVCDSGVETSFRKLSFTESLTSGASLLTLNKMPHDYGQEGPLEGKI
structure (smiles),measurement,setting,value
c1ccc(NNc2ccccc2)cc1,outcome,[1],inactive
same,outcome,[2],inactive
same,outcome,[3],inactive
same,outcome,[4],inactive
same,outcome,[5],inactive
same,outcome,[6],inactive
same,outcome,[7],inactive
same,outcome,[8],inactive
same,outcome,[9],inactive
same,outcome,[10],inactive
same,outcome,[11],inactive
same,outcome,[12],inactive
same,outcome,[13],inactive
same,outcome,[14],inactive
same,outcome,[15],inactive
same,outcome,[16],inactive
same,outcome,[17],inactive
same,outcome,[18],inactive
same,outcome,[19],inactive
same,outcome,[20],inactive
Nc1ccc(Cl)cc1N,AC50,[1],20.6 µM (active)
same,AC50,[2],19.7 µM (active)
same,AC50,[3],34.1 µM (active)
same,AC50,[4],33.6 µM (active)
same,AC50,[5],25 µM (active)
same,outcome,[6],inactive
same,AC50,[7],16.1 µM (active)
same,AC50,[9],34.2 µM (active)
same,outcome,[10],inactive
same,AC50,[11],33.5 µM (active)
same,outcome,[12],inactive
same,AC50,[13],17.3 µM (active)
same,AC50,[14],13.2 µM (active)
same,AC50,[15],21 µM (active)
same,outcome,[16],inactive
same,AC50,[17],13.4 µM (active)
same,AC50,[18],30.1 µM (active)
same,AC50,[19],14.2 µM (active)
same,AC50,[20],12.5 µM (active)
